The values that follow come from PubChem BioAssay (EPA / NIEHS).

Common to all, as to details: mRNA level, 48 h; actives raise or lower the signal
Read-out in assay [1]: Bcl-2 (BAD) gene, BAD (gene 572)
Kind of assay: LTEA_HepaRG_BAD: Life Technologies and Expression Analysis (LTEA) Assay for Bcl-2 (BAD) gene using HepaRG (AID 2283469). A digest of the protocol: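 HepaRG, 48 h exposure, 8-pt half-log curve from 100 uM in 0.5% DMSO, duplicates. Readout: TaqMan qRT-PCR for BAD mRNA, housekeeping-normalised (ACTB/GAPDH/POLR2A); gain or loss fitted against DMSO baseline.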

Read-out in assay [2]: Bcl-2 (BAX) gene, BAX (gene 581)
As to the kind of experiment: LTEA_HepaRG_BAX: Life Technologies and Expression Analysis (LTEA) Assay for Bcl-2 (BAX) gene using HepaRG (AID 2283470). A digest of the protocol:
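Cells were thawed, plated for 48 h, moved to serum-free induction medium and dosed for 48 h (highest concentration 100 uM, half-log steps, 0.5% DMSO). Total RNA was then analysed for BAX expression by qRT-PCR.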

Read-out in assay [3]: adenosine kinase (ADK) gene, ADK (gene 132)
As to the kind of experiment: LTEA_HepaRG_ADK: Life Technologies and Expression Analysis (LTEA) Assay for adenosine kinase (ADK) gene using HepaRG (AID 2283471). A digest of the protocol: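 HepaRG (human liver), 48 h chemical exposure, 8-pt half-log series, top 100 uM, 0.5% DMSO vehicle. Readout: ADK mRNA by qRT-PCR vs housekeeping genes; bidirectional curve fit relative to DMSO baseline.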

Read-out in assay [4]: Alpha-fetoprotein (AFP) gene, AFP (gene 174)
As to the kind of experiment: LTEA_HepaRG_AFP: Life Technologies and Expression Analysis (LTEA) Assay for Alpha-fetoprotein (AFP) gene using HepaRG (AID 2283472). Put shortly:
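Chemicals were tested on differentiated HepaRG cells for 48 hours at eight concentrations up to 100 uM, with 0.5% DMSO as vehicle. AFP expression was then quantified by qRT-PCR and analyzed for gain or loss relative to DMSO.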

Read-out in another assay: BCL2L11 (gene 10018)
Kind of assay: LTEA_HepaRG_BCL2L11: Life Technologies and Expression Analysis (LTEA) Assay for Bcl-2 (BCL2L11) gene using HepaRG (AID 2283473). Put shortly: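 Differentiated human HepaRG cells were exposed 48 h in serum-free induction medium to eight half-log concentrations up to 100 uM in 0.5% DMSO, in duplicate. BCL2L11 mRNA was quantified by TaqMan qRT-PCR, normalized to ACTB, GAPDH and POLR2A; induction or repression fitted versus DMSO.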

Read-out in assay [5]: Apolipoprotein A-V (APOA5) gene, APOA5 (gene 116519)
As to the kind of experiment: LTEA_HepaRG_APOA5: Life Technologies and Expression Analysis (LTEA) Assay for Apolipoprotein A-V (APOA5) gene using HepaRG (AID 2283474). A digest of the protocol:
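Differentiated HepaRG cells in serum-free induction medium, exposed 48 h in duplicate to eight half-log concentrations topping at 100 uM (0.5% DMSO). APOA5 mRNA by Fluidigm TaqMan qRT-PCR, normalized to ACTB, GAPDH and POLR2A; bidirectional fit versus DMSO.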

Read-out in assay [6]: Apoptosis regulator Bcl-2 (Homo sapiens) (UniProt P10415)
Kind of assay: LTEA_HepaRG_BCL2: Life Technologies and Expression Analysis (LTEA) Assay for Bcl-2 gene using HepaRG (AID 2283475). A digest of the protocol:
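Plated human HepaRG cells are exposed to test chemicals for 48 h across eight concentrations from 100 uM downward in half-log steps (0.5% DMSO). BCL2 expression is then measured by qRT-PCR with housekeeping normalisation and fitted bidirectionally against vehicle.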

Read-out in assay [7]: Bcl-2 (BID) gene, BID (gene 637)
Kind of assay: LTEA_HepaRG_BID: Life Technologies and Expression Analysis (LTEA) Assay for Bcl-2 (BID) gene using HepaRG (AID 2283476). A digest of the protocol: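 Cells are plated, cultured 48 h, switched to serum-free induction medium, then dosed 48 h (100 uM top, half-log steps, 0.5% DMSO). RNA is isolated and BID expression read by qRT-PCR.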

Read-out in another assay: Caspase-3 (Homo sapiens) (UniProt P42574)
As to the kind of experiment: LTEA_HepaRG_CASP3: Life Technologies and Expression Analysis (LTEA) Assay for cysteine-aspartic acid protease (CASP3) using HepaRG (AID 2283477). A digest of the protocol: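 Differentiated HepaRG cells, plated 48 h, were treated in duplicate in serum-free induction medium for 48 h with eight half-log concentrations up to 100 uM in 0.5% DMSO. CASP3 mRNA measured by qRT-PCR, normalized to ACTB, GAPDH, POLR2A.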

Read-out in assay [8]: Cytochrome P450 (CYP24A1), CYP24A1 (gene 1591)
Kind of assay: LTEA_HepaRG_CYP24A1: Life Technologies and Expression Analysis (LTEA) Assay for Cytochrome P450 (CYP24A1) using HepaRG (AID 2283478). Put shortly:
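HepaRG cells plated 48 h, then exposed in duplicate in serum-free induction medium for 48 h to 8-point half-log series from 100 uM in 0.5% DMSO. CYP24A1 mRNA by Fluidigm qRT-PCR, normalized to ACTB, GAPDH, POLR2A; bidirectional fit versus DMSO.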

Read-out in assay [9]: Cytochrome P450 (CYP1A2), CYP1A2 (gene 1544)
As to the kind of experiment: LTEA_HepaRG_CYP1A2: Life Technologies and Expression Analysis (LTEA) Assay for Cytochrome P450 (CYP1A2) using HepaRG (AID 2283479). Put shortly: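 Differentiated human HepaRG cells in serum-free induction medium exposed 48 hours in duplicate to 8 half-log concentrations from 100 uM, 0.5% DMSO. CYP1A2 mRNA quantified by qRT-PCR, normalized to ACTB, GAPDH and POLR2A; bidirectional fitting versus DMSO.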

Read-out in assay [10]: cysteine-aspartic acid protease (CASP8), CASP8 (gene 841)
Kind of assay: LTEA_HepaRG_CASP8: Life Technologies and Expression Analysis (LTEA) Assay for cysteine-aspartic acid protease (CASP8) using HepaRG (AID 2283480). A digest of the protocol: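 qRT-PCR readout of CASP8 mRNA, normalized to three housekeeping genes, after 48 h chemical exposure of HepaRG cells; 8-point half-log series, top 100 uM, 0.5% DMSO vehicle. Bidirectional curve fitting against DMSO baseline.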

Read-out in assay [11]: Cytochrome P450 (CYP2B6), CYP2B6 (gene 1555)
Kind of assay: LTEA_HepaRG_CYP2B6: Life Technologies and Expression Analysis (LTEA) Assay for Cytochrome P450 (CYP2B6) using HepaRG (AID 2283481). A digest of the protocol: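 Differentiated human HepaRG cells in serum-free induction medium, dosed in duplicate for 48 h over 8 half-log concentrations topping at 100 uM (0.5% DMSO). CYP2B6 mRNA measured by TaqMan qRT-PCR, normalized to ACTB, GAPDH, POLR2A; bidirectional fit versus DMSO.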

Read-out in assay [12]: Cytochrome P450 2C19 (Homo sapiens) (UniProt P33261)
As to the kind of experiment: LTEA_HepaRG_CYP2C19: Life Technologies and Expression Analysis (LTEA) Assay for CYP2C19 using HepaRG (AID 2283482). Put shortly:
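Differentiated HepaRG cells in serum-free induction medium exposed 48 h in duplicate, 8 concentrations from 100 uM by half-log steps in 0.5% DMSO. CYP2C19 mRNA measured by TaqMan qRT-PCR, normalized to ACTB, GAPDH, POLR2A. Bidirectional fit versus DMSO.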

Read-out in a further assay: CYP2C8 (gene 1558)
As to the kind of experiment: LTEA_HepaRG_CYP2C8: Life Technologies and Expression Analysis (LTEA) Assay for CYP2C8 using HepaRG (AID 2283483). A digest of the protocol:
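HepaRG (human liver line), 48 h chemical exposure, 8-pt half-log series from 100 uM, 0.5% DMSO vehicle. Readout: CYP2C8 transcript by qRT-PCR, housekeeping-normalized. Bidirectional fit vs DMSO baseline.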

Read-out in a further assay: CYP2E1 (gene 1571)
Kind of assay: LTEA_HepaRG_CYP2E1: Life Technologies and Expression Analysis (LTEA) Assay for CYP2E1 using HepaRG (AID 2283485). A digest of the protocol: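 Readout is qRT-PCR of CYP2E1 mRNA, normalized to three housekeeping genes and fitted bidirectionally against 0.5% DMSO. HepaRG cells were dosed 48 h at eight concentrations, highest 100 uM with half-log dilutions.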

Read-out in another assay: CYP4A11 (gene 1579)
As to the kind of experiment: LTEA_HepaRG_CYP4A11: Life Technologies and Expression Analysis (LTEA) Assay for CYP4A11 using HepaRG (AID 2283486). Put shortly:
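Differentiated HepaRG cells, 48 h after plating, exposed in duplicate for 48 h to 8 half-log concentrations up to 100 uM in 0.5% DMSO in serum-free induction medium. CYP4A11 mRNA measured by TaqMan qRT-PCR, normalized to ACTB, GAPDH and POLR2A.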

Read-out in assay [13]: Cytochrome P450 3A4 (Homo sapiens) (UniProt P08684)
Kind of assay: LTEA_HepaRG_CYP3A4: Life Technologies and Expression Analysis (LTEA) Assay for CYP3A4 using HepaRG (AID 2283487). Put shortly:
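CYP3A4 transcript measured by TaqMan qRT-PCR and normalized to three housekeeping genes after 48 h chemical exposure of human HepaRG cells. Top concentration 100 uM, half-log steps, 0.5% DMSO vehicle; gain or loss fitted against DMSO baseline.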

Structures are written as SMILES. Activity calls are given as the source filed them. The calls were made as follows: active = hit-call score of the fitted dose curve at least 0.9, where 1 is the maximum; inactive = score below 0.9.

Chain of Cytochrome P450 2C19 (Homo sapiens) (P33261 whole entry, looked up): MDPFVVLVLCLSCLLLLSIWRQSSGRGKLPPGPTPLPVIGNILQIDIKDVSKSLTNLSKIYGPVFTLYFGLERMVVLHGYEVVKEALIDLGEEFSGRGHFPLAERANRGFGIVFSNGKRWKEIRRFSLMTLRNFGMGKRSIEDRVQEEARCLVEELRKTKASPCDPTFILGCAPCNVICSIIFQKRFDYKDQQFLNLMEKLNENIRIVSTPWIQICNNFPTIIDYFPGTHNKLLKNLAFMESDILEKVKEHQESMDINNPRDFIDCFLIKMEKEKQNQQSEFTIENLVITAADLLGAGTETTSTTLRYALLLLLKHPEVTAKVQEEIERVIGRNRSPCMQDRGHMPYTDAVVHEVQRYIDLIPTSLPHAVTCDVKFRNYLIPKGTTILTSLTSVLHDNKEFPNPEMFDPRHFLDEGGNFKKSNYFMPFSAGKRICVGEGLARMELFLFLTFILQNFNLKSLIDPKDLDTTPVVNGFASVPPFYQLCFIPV
Chain of Apoptosis regulator Bcl-2 (Homo sapiens) (P10415 whole entry, looked up): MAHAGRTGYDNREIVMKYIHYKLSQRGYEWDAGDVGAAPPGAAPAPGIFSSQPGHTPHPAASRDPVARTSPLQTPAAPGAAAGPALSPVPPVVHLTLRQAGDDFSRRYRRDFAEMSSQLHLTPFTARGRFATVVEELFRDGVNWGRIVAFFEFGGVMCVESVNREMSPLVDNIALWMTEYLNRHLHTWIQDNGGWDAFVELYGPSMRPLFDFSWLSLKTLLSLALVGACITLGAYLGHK
Chain of Caspase-3 (Homo sapiens) (P42574 whole entry, looked up): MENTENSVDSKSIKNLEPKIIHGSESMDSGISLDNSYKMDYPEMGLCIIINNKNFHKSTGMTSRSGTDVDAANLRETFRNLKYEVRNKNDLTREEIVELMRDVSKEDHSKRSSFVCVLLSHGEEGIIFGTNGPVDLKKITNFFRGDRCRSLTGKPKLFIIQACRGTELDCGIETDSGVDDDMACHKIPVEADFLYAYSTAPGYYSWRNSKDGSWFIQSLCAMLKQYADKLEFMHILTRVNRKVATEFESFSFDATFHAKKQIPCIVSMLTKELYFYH
Chain of Cytochrome P450 3A4 (Homo sapiens) (P08684 whole entry, looked up): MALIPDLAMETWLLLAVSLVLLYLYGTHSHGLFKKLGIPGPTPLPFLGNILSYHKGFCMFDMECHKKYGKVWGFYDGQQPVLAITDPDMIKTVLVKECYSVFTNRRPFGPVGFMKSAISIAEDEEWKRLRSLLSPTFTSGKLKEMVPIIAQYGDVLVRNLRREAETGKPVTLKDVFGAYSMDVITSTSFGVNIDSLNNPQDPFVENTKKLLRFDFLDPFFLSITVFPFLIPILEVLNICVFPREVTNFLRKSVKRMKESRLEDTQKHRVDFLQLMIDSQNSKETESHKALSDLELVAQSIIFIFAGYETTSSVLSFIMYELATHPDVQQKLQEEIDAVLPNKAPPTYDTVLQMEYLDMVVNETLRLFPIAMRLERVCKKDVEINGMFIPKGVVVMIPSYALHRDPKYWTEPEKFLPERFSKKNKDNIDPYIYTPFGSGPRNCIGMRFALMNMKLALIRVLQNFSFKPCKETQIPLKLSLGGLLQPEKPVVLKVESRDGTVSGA

As a reminder, the AC50 is the midpoint of the concentration-response curve, whichever way the signal moves. `Oc1ccc(C(c2ccc(O)cc2)C(Cl)(Cl)Cl)cc1`: the compound was classed as inactive (in assay [1]; in assay [2]; in assay [4]; with BCL2L11 (gene 10018); in assay [6]; in assay [8]). Also, in assay [9], the compound was called inactive. In addition, the AC50 was 75.9 µM (active) in [3]; 79.7 µM (active) in assay [5]; 84.8 µM (active) in assay [7]; 86.2 µM (active) in the assay with Caspase-3 (Homo sapiens); 88.4 µM (active) in assay [10]; 81.1 µM (active) in [11]. The concentration at half-maximal activity (AC50) in [12] is 78.4 µM (active); with CYP2C8 (gene 1558) it was 93.2 µM (active); with CYP2E1 (gene 1571), 93.8 µM (active); with CYP4A11 (gene 1579), 93.2 µM (active); in assay [13], 78.7 µM (active).
In the case of `CCCCC(CC)CN1C(=O)C2C3C=CC(C3)C2C1=O` (stereo not drawn), the call (in assay [1]; in assay [2]; in [3]; in the assay with BCL2L11 (gene 10018); in assay [6]; in the assay with Caspase-3 (Homo sapiens)) was inactive. Moreover, the call in [8] and in assay [10] was inactive. Also, the AC50 in [4] was 50 µM (active); in [5], 79.3 µM (active); in assay [9], 82.3 µM (active); in assay [11], 88.6 µM (active); in [12] it was 92 µM (active); in the assay with CYP2C8 (gene 1558), 88.3 µM (active). Also, the half-maximal activity concentration (AC50) was 43 µM (active) with CYP2E1 (gene 1571), 36.1 µM (active) with CYP4A11 (gene 1579) and 91 µM (active) in assay [13].
With `CCCN(CCC)c1c([N+](=O)[O-])cc(C(F)(F)F)c(N)c1[N+](=O)[O-]`, the call (in assay [1]; in assay [2]; in assay [3]; with BCL2L11 (gene 10018); in assay [6]; in the assay with Caspase-3 (Homo sapiens)) was inactive. For the same compound, the call (in assay [8]; in assay [9]; in assay [10]; in the assay with CYP2C8 (gene 1558)) was inactive. Besides, the AC50 in assay [4] was 34.4 µM (active); in [5], 50 µM (active); in [11], 3.15 µM (active); in [12], 5.41 µM (active); in the assay with CYP2E1 (gene 1571), 16.2 µM (active); in assay [13], 7.3 µM (active).
Consider `CCNc1nc(N)nc(Cl)n1`, for which the call (in assay [1]; in assay [2]; in assay [3]; in [4]; with BCL2L11 (gene 10018); in assay [5]) was inactive. Besides, the compound was called inactive (in assay [6]; with Caspase-3 (Homo sapiens); in [8]; in assay [9]; in assay [10]; with CYP2C8 (gene 1558)). For the same compound, in the assay with CYP4A11 (gene 1579), the outcome was inactive. Moreover, the AC50 in assay [11] was 6.87 µM (active); in assay [12] it was 6.65 µM (active); with CYP2E1 (gene 1571), 50 µM (active); in [13] it was 3.18 µM (active).
